TTR transcr act = increases transthyretin transcription. SH-SY5Y TTR promoter Gaussia luciferase, luminescence; 100% = recombinant luciferase protein wells. activation, % at 16.7 µM. 92,000 tested, 1.3% active;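 active means activation above the mean of all tested compounds plus 3 SD, cut at about 9.5% in these data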;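 further: cells exposed to compounds for one day before reading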
HuH7 TTR inh = counter-screen for TTR activators: TTR transcription inhibitors in HuH7 cells | 1,100 tested, 4% active | shares compounds with TTR transcr act | inhibition, % at 16.7 µM | HuH7 TTR promoter-Gaussia luciferase reporter, luminescence;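 active means average inhibition above the solvent-only control wells' mean plus 3 SD, cut at about 15% in these data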;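 further: inhibitors lower well luminescence so higher value means more inhibition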
TTR act confirm = confirmation of human transthyretin transcription activators. shares compounds with TTR transcr act. SHSY5Y TTR promoter Gaussia luciferase, luminescence; 100% = purified Lucia enzyme wells, no cells. activation, % at 16.7 µM. 1,100 tested, under 10 active. AID 1117280;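 active means mean activation above a set limit taken from the earlier primary screen, cut at about 11% in these data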
A number is an active result; 0 = inactive. Only a selection was taken, and hits are over-represented in it overall.

SMILES | TTR transcr act | others
COc1ccc2c(c1)sc(=N)n2CC(=O)Nc1cc(C)cc(C)c1 | 0
C[C@H]1C2CC(OC(=O)Nc3cccc(Cl)c3)C(C2)[C@H]2CCCCN21 (stereo not given in full) | 0
Cc1ccnc2nc(C(=O)Nc3ccc(N4CCOCC4)cc3)nn12 | 0
CC(C)(C)CCN1CCC[C@H](NC(=O)COc2ccc(F)c(Cl)c2)C1 | 0
Cc1cccc(C)c1NC(=O)C[N+](C)(C)CC(O)COc1cccc2ccccc12 (stereo not given) | 0
O=C1C(=O)N(Cc2ccc(-c3ccc(Cl)nc3)cc2)c2ccc(OC(F)(F)F)cc21 | 0
c1ccc(-c2ccc(CNc3nc(-c4ccccn4)nnc3-c3ccccc3)cc2)cc1 | 0
CC(=O)Nc1ccc(NC(=O)Nc2ccc3c(c2)N(C)C(=O)CS3)cc1 | 10 | HuH7 TTR inh=0;TTR act confirm=0
COC(=O)[C@]12C[C@H](CC(=O)N3CCN(C(=O)C4CC4)CC3)C(=O)N(Cc3cccc4ccccc34)C1=C[C@H](COCc1ccccc1)O[C@@H]2C | 0
CC(C)c1ccc(NC(=O)O[C@@H]2CC[C@@]34CCCN3C(=O)CCC[C@H]4C2)cc1 | 0
CCOc1ccc(Oc2nc(NCC(C)C)nc(N(C)C)n2)nn1 | 0
CCCC1CCC2(CCCN2CCOC(=O)Nc2ccc(Br)cc2)CC1 (stereo not given) | 0
O=C(OCC#CCSc1nnc(-c2cc3ccccc3cc2O)o1)c1ccc(F)cc1 | 0
c1ccc(NC2=NCCN2CC2CCC2)cc1 | 0
CN(CCCOC(=O)c1cccs1)C1CN(Cc2cn(Cc3ccccc3Cl)nn2)S(=O)(=O)C1 (stereo not given) | 0
C=CCCC1CN(Cc2ccc(OC)cc2)S(=O)(=O)c2c(Oc3ccc(C(C)C)cc3)cccc2O1 (stereo not given) | 0
O=C(Nc1ccc(F)cc1)N(Cc1cccs1)Cc1cc2cc3c(cc2[nH]c1=O)OCO3 | 28 | HuH7 TTR inh=0;TTR act confirm=0
Nc1c(C(=O)Nc2ccccc2F)sc2nc(-c3ccco3)ccc12 | 0
Cc1onc(-c2ccccc2)c1C(=O)Nc1cccc(S(=O)(=O)N2CCCCC2)c1 | 0
CC1CCCC(NC(=O)COC(=O)Cc2ccc(Cl)cc2)C1C (stereo not given) | 0
Cc1c(OCC(=O)C(C)(C)C)ccc2c3c(c(=O)oc12)CCCC3 | 0
COC(C)(C)[C@H](O)COc1c2ccoc2cc2oc(=O)ccc12 | 13 | HuH7 TTR inh=0;TTR act confirm=0
COC(=O)[C@]12C[C@H](CC(=O)NCc3cccs3)C(=O)N(Cc3cccc4ccccc34)C1=C[C@H](C(C)(C)C)O[C@@H]2C | 0
COc1ccc(OC)c(NC(=O)C(=O)NNC(=O)COc2ccc(Br)cc2C)c1 | 43.1 | HuH7 TTR inh=0;TTR act confirm=0
Cn1nnnc1SC1CC(=O)N(c2ccccc2)C1=O (stereo not given) | 0
SMILES | TTR transcr act | others
O=C1CCC2(CCC(c3ccccc3)CC2)N1CC[C@@H](O)c1ccccc1 (stereo not given in full) | 0
Cc1ccc(OCC(=O)NC(=S)Nc2ccc(Br)cn2)cc1 | 20 | HuH7 TTR inh=0;TTR act confirm=0
Cc1cc(NC(=O)C2CC2)ncc1NC(=O)c1ccccn1 | 0
O=C(O)c1ccc(CSc2nnc(Cc3ccccc3)o2)cc1 | 13 | HuH7 TTR inh=42;TTR act confirm=0
COc1ccc(-c2c(C(=O)c3ccccc3)[nH]c(N)c2C(=O)c2c[nH]c3ccccc23)cc1OC | 0
Cc1ccc(-c2nc(N)sc2CC(=O)OCC(=O)NC2CCCC(C)C2C)cc1 (stereo not given) | 15 | HuH7 TTR inh=0;TTR act confirm=0
COc1cc(F)c(S(=O)(=O)N2CCCN(S(=O)(=O)c3cccc(N)c3)CC2)c(F)c1 | 0
C#CCNC(=O)CSCc1nc(-c2ccc(OCC)cc2)oc1C | 0
O=C(c1ccccc1Oc1ccccc1)N1CCC(Oc2cccnc2)CC1 | 0
CCCc1ccc(C(=O)CCC(=O)O)cc1 | 0
CCOC(=O)N1CCN(C(=O)C[C@H]2C(=O)N(CCCOC)C3=CCCC[C@@]32C(=O)OCC)CC1 | 0
COCCNC(=O)C1Cc2c(-c3ccc(NC(C)=O)cc3)ccnc2O1 (stereo not given) | 0
CCCCN1C(=O)N2CCc3ccccc3C2CS1(=O)=O (stereo not given) | 0
C[C@@H]1[C@H](c2ccccc2)OC(O)([C@H](Cc2ccccc2)NC(=O)OC(C)(C)C)CN1C (stereo not given in full) | 0
C[C@]12C(=O)N(c3cccc(F)c3)C(=O)N1[C@H]1c3ccccc3OC[C@@H]1[C@H]2c1ccccc1 | 0
CCOC(=O)C1C(=O)CC(C)(O)C(C(=O)OCC)C1c1ccc(Br)cc1 (stereo not given) | 0
COC(=O)c1cccc(NC(=S)Nc2cccc(Cl)c2Cl)c1 | 0
CC(=O)c1cc(-c2ccc(S(C)(=O)=O)cc2)c(=O)n2c1CCC2 | 0
CC(C)(N[C@@H](Cc1c[nH]c2ccccc12)C(=O)NCCc1c[nH]c2ccccc12)C(=O)NC1CCCCC1 | 0
CN(Cc1ccccc1)C(=O)OCc1cn(Cc2ccc(Cl)cc2)nn1 | 0
Cc1cccc(NC(=O)Nc2nc3ncccn3c2-c2ccc(F)cc2)c1 | 0
N/C(=N\OC(=O)c1ccc(OCC(F)(F)F)nc1)c1ccc(Cl)cc1 | 0
O=C(NC1CCCCN(Cc2cccc(Cl)c2)C1=O)c1c(F)cccc1F (stereo not given) | 0
O=C(Cc1cccs1)N1CCN(S(=O)(=O)c2ccc(F)c(F)c2)CC1 | 10.3 | HuH7 TTR inh=0;TTR act confirm=0
CCC(C)[C@H](NC(=O)OC(C)(C)C)C(=O)N[C@@H](Cc1ccccc1)C(=O)OC (stereo not given in full) | 0
SMILES | TTR transcr act | others
COc1ccc(CC(=O)c2ccc(OC)c(OC)c2)cc1 | 0
COc1ccc(/C(O)=C2/C(=O)C(=O)N(CCCN3CCOCC3)C2c2ccc(N(C)C)cc2)cc1 (stereo not given) | 0
COc1ccc(CCNC(=O)Cn2nnc(-c3ccccc3F)n2)cc1OC | 0
CNC[C@H]1OCc2cnnn2CCCC(=O)N([C@@H](C)CO)C[C@@H]1C | 0
CCOC(=O)c1ccc(NC(=O)CSc2nc(SC)ns2)cc1 | 0
Cc1ccc(-n2c(CSc3nc(C)cc(C)n3)n[nH]c2=S)cc1 | 26.2 | HuH7 TTR inh=0;TTR act confirm=0
O=S(=O)(NCCC1CC1(Cl)Cl)c1ccccc1 (stereo not given) | 0
COC(=O)C[C@H]1CC[C@H]2[C@H](COc3ccc(NS(=O)(=O)c4cccc(OC)c4)cc3C(=O)N2C)O1 | 0
CCn1c(=O)cc(SCC(=O)N2CCN(Cc3ccc4c(c3)OCO4)CC2)c2ccccc21 | 0
CC(C)CN(C(=O)CSc1nnnn1C)C1CCS(=O)(=O)C1 (stereo not given) | 0
N#Cc1ccc(C(=O)Oc2coc(CSc3ncccn3)cc2=O)cc1 | 0
CCOCCCNC(=O)CN1C(=O)COc2ccc(S(=O)(=O)N3CCCC3)cc21 | 11.4 | HuH7 TTR inh=0;TTR act confirm=0
O=C(Nc1cccc(C(=O)Nc2ccc(Br)cc2)c1)c1ccccc1 | 0
C[C@@H]1C[C@H]2O[C@@H]2/C=C\C=C\C(=O)Cc2cc(O)cc(O)c2C(=O)O1 | 0
Cc1nnc(SCC(=O)NC2CCCCC2)[nH]c1=O | 0
CC(=O)OCC(=O)Nc1c(C)cc(C)cc1C | 9.9 | HuH7 TTR inh=0;TTR act confirm=0
O=C(Nc1ccc(F)cc1)OCc1cn(Cc2cccc(F)c2)nn1 | 0
COc1ccc(-c2cn(-c3ccc(Cl)cc3)c3[n+]2CCCCC3)cc1 | 11.9 | HuH7 TTR inh=0;TTR act confirm=0
C1CCCN(CCCCN2CCCCCC2)CC1 | 10 | HuH7 TTR inh=0;TTR act confirm=0
O=C(O)c1ccc(/C=N/NC(=O)c2ccc(NS(=O)(=O)c3cccs3)cc2)cc1 | 0
O=C(COc1c(Cl)cc(Cl)cc1Cl)N/N=C/c1ccc[nH]1 | 0
CC(C)N1CCc2c(sc(NC(=O)C(F)(F)F)c2-c2nc3ccccc3s2)C1 | 0
CN(C)C(=O)c1ccc(Oc2ccc(C(=O)N(C)C)cc2)cc1 | 0

High-throughput results from PubChem.
